In the library only some 3.5% were active in any assay of this set; here they are far more common.
Mtb hypoxia rep = inhibitors of hypoxia-regulated fluorescent reporter in Mycobacterium tuberculosis | M. tuberculosis hypoxia-regulated fluorescent reporter, fluorescence | fluorescence inhibition, % (test concentration not listed) | hit rate 0.1% among 300,000 | AID 1159583; in the data active = fluorescence inhibition mostly above about 23%, no sharp cut-off; inactive = mostly below about 17%
FadD28 FP inh = blocks FadD28 binding to the bisubstrate probe | fluorescence polarization | inhibition, % at 12.5 µM | hit rate 0.22% among 360,000 | AID 588549; in the data active = inhibition above about 8.5%, passing the limit was not always enough
GDH-TPI counter-1 = inhibits GDH-TPI coupling enzymes, artifact for Mtb FBA screen. GDH-TPI coupled enzyme counterscreen, NADH absorbance. inhibition, % at 4.8 µM. hit rate 1.2% among 360,000; in the data active = inhibition above about 30%
Mtb UGM inh = blocks M. tuberculosis UGM enzyme. P9WIQ1. purified UGM, fluorescence polarization probe displacement. inhibition, % at 10 µM. hit rate 0.06% among 320,000. AID 504406; in the data active = inhibition above about 10%, passing the limit was not always enough
Target sequence (P9WIQ1 whole entry, looked up): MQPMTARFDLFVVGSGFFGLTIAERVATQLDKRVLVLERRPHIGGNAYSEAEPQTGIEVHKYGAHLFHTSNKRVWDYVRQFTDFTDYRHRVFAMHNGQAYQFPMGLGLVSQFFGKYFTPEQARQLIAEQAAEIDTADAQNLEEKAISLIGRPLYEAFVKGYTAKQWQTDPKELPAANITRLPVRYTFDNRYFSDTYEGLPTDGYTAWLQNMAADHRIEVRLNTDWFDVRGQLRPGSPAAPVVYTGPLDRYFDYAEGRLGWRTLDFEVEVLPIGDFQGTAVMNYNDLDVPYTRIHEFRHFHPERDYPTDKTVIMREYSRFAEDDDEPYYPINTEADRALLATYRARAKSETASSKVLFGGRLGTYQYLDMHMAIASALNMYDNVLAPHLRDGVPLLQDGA
Mtb FBA inh = inhibits M. tuberculosis FBA enzyme | P9WQA3 | hit rate 2.3% among 360,000 | purified M. tuberculosis FBA, fluorescence read-out | inhibition, % at 1 µM
Rv3671c inh = inhibits the M. tuberculosis serine protease Rv3671c; P9WHR9; hit rate 0.048% among 320,000; inhibition, % at 5.96 µM; in the data active = inhibition above about 38%;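 note: extracellular domain of Rv3671c used as enzyme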
Mtb FBA inh conf = Mtb FBA inhibition, confirmed; hit rate 78% among 5,600; purified M. tuberculosis FBA, fluorescence read-out; shares compounds with Mtb FBA inh; inhibition, % at 1 µM
GDH-TPI counter-2 = counter-screen for M. tuberculosis FBA inhibitors: GDH-TPI coupled enzyme inhibition; shares compounds with Mtb FBA inh; GDH-TPI coupled enzyme counterscreen, fluorescence; inhibition, % at 1 µM; hit rate 81% among 5,600; in the data active = inhibition above about 10%
Hits are given with their value; - = inactive; ? = inconclusive; . = not tested or not shown; + = active, no number. Cut-off read from the data, not from the text of the source, unless noted: active = inhibition above about 27%; inactive = the rest.

SMILES | Mtb hypoxia rep | FadD28 FP inh | GDH-TPI counter-1 | Mtb UGM inh | Mtb FBA inh | Rv3671c inh | Mtb FBA inh conf | GDH-TPI counter-2
CNc1ncnc2sc(-c3ccccc3)cc12 | - | - | - | - | 45.6 | - | 52.0 | 35.7
CCOc1cc(-c2nnc(-c3ccco3)o2)cc(OCC)c1OCC | - | - | - | - | - | - | . | .
CCOc1c2ccc(C(=O)NCc3ccco3)cc2nn1CCOC | - | - | - | - | 39 | - | + | +
O=C(NN1C(=O)c2ccccc2NC1c1ccccn1)c1ccc(Br)cc1 (centres undefined) | - | - | - | - | - | - | . | .
CCCN(CCC)CCCNC(=O)c1cn(CCOC)c(=O)c2c1c1ccccc1n2C | - | - | - | - | 32.3 | - | 118.4 | 89.9
CC(C)Cn1cc(C(=O)NCc2cccs2)c2c3ccccc3n(C)c2c1=O | - | - | - | - | 34 | - | 192 | 144
Cc1c(C)c2ccc(O[C@@H]3O[C@H](CO)[C@H](O)[C@H](O)[C@H]3O)cc2oc1=O | - | - | - | - | 38.0 | . | 52.8 | 42.5
Cc1cccc(NC(=S)NN=Cc2ccc(Cl)c([N+](=O)[O-])c2)c1 | - | . | . | . | . | . | . | .
O=[N+]([O-])c1ccc(CNc2ccc(F)cc2)s1 | - | - | - | - | - | - | . | .
CC1=CC=CC2=NC(=O)CC(C)(C(=O)N(CC(=O)NC3CCCC3)c3ccc(F)cc3)N12 (centres undefined) | - | - | - | - | 95 | - | + | +
CCOC(=O)c1[nH]c2ccc(OC)cc2c1NC(=O)c1ccc(OC)c(OC)c1 | - | - | - | - | - | - | . | .
COc1ccc(C2Nc3ccccc3C(=O)N2Cc2ccco2)cc1COc1ccc(NC(C)=O)cc1 (centres undefined) | . | - | - | - | 41 | - | - | -
Cc1cccc(NC(=O)Cn2c(/C=C/c3ccccc3)nc3ccccc32)c1 | - | - | - | - | 32 | - | 42 | 34
NC1=NC(=Nc2cccc(S(N)(=O)=O)c2)c2ccccc21 | - | - | - | - | - | - | . | .
C=CCSc1nnc(-c2sc(-c3ccccc3)nc2C)n1C | - | - | - | - | 64 | - | - | -
CC(C)n1c(=O)c2ccccc2n1Cc1cn(C2CCCC2)nn1 | . | - | . | . | 101 | . | 90 | 60
CC1CCCCN1Cc1c(O)ccc2c(=O)c(-c3ccc(Cl)cc3)coc12 (centres undefined) | - | - | - | - | 52.3 | - | 123.4 | 102.6
O=C(Nc1ccccc1)C1Cc2c(-c3ccc4c(c3)OCO4)ccnc2O1 (centres undefined) | . | - | - | . | 46.2 | . | 143.3 | 145.7
Nc1nc(=S)c2ncn([C@@H]3O[C@H](CO)[C@@H](O)[C@H]3O)c2[nH]1 | . | - | - | - | - | - | . | .
c1nc2sc3c(c2c2nnnn12)CCC3 | - | - | - | - | 35.8 | - | - | -
COCC(=O)NN=Cc1cccc(OC)c1OC/C=C/c1ccccc1 | - | . | . | . | . | . | . | .
O=C(NCCN1CCOCC1)c1cc(-c2ccc(F)cc2)nc2ccccc12 | - | - | - | - | - | - | . | .
Cc1onc(-c2ccccc2)c1-c1csc(NN=Cc2ccccc2)n1 | - | . | . | . | . | . | . | .
COc1ccc(C(C(=O)NCC2CCCO2)N(C(=O)c2snc(C(N)=O)c2N)c2ccccc2C)cc1OC (centres undefined) | - | - | - | - | 50 | - | 168 | +
Cc1ccn2c(NC(C)(C)C)c(-c3cccs3)nc2c1 | - | - | - | - | 33 | - | + | +
SMILES | Mtb hypoxia rep | FadD28 FP inh | GDH-TPI counter-1 | Mtb UGM inh | Mtb FBA inh | Rv3671c inh | Mtb FBA inh conf | GDH-TPI counter-2
COCC(C)NC(=O)CCS(=O)(=O)c1nc(-c2ccc(OC)cc2)cc(C(F)(F)F)n1 (centres undefined) | - | - | 36 | - | 78 | - | + | +
Cc1ccc2occ(/C=N/O)c(=O)c2c1 | . | - | - | - | - | - | . | .
CCn1cc(CN2CCC(C(=O)Nc3ccc(Oc4cccnc4)cc3)CC2)cn1 | - | ? | - | - | - | - | . | .
COC(=O)C1=C(C(=O)OC)C2N(Cc3ccccc3)c3ccccc3[C@@]23CC(C(=O)OC)N(C(C)=O)C3=N1 (some centres undefined) | - | . | . | . | . | . | . | .
CCOC(=O)NN1C(=O)c2ccccc2NC1c1ccc(OC)c(OC)c1 (centres undefined) | - | - | - | - | 43 | - | - | -
Fc1ccc(C[n+]2c(-c3ccccc3)cc(-c3ccccc3)cc2-c2ccccc2)cc1 | . | . | . | - | . | - | . | .
COc1cccc(NC(=O)CSc2nc3c(sc4ccccc43)c(=O)n2CCN(C)C)c1 | - | - | - | - | 47.0 | - | - | -
O=C1NC2(CCCCC2)C(=O)N1N=Cc1ccccc1Br | - | . | . | . | . | . | . | .
C[C@@H]1CCCCCCCCCCC1=O | - | - | - | - | - | - | . | .
CNC(=O)NN=C(N)c1ccccn1 | - | . | . | . | . | . | . | .
O=C(O)c1cc(OCc2ccccc2)cc(OCc2ccccc2)c1 | - | - | - | - | - | - | . | .
COC(=O)[C@]1(CC(C)C)N[C@H](c2ccc(-c3ccc(F)cc3)cc2)[C@@H]2C(=O)N(C)C(=O)[C@@H]21 | . | - | - | - | - | - | . | .
COc1cc(C=NNc2ccc(Cl)c(C(=O)O)c2)ccc1OCC(=O)N1C(C)CCCC1C (centres undefined) | - | . | . | . | . | . | . | .
CCN(CC)C(=O)C(=O)NN=Cc1ccc(C(=O)O)cc1 | - | . | . | . | . | . | . | .
O=C(COc1ccccc1O)NCCN1CCOCC1 | - | - | - | - | - | - | . | .
CCOC(=O)Nc1nnc(-c2ccc(OC)cc2)s1 | - | - | - | - | 52 | - | 158 | 121
CCC(=O)Nc1c(S(=O)(=O)c2ccccc2)c2nc3ccccc3nc2n1C(C)c1ccccc1 (centres undefined) | - | - | - | - | 73 | - | 73 | 68
O=S(=O)(Cc1ccccc1)Nc1ccccc1 | - | - | - | - | - | - | . | .
COc1cc(C(=O)NCC(=O)OC(C)C(=O)Nc2ncc(Cl)cc2Cl)cc(OC)c1OC (centres undefined) | - | - | - | - | 48 | - | 69 | 74
Cc1ccc(C2NC(=O)c3ccccc3N2)c(C)c1 (centres undefined) | . | - | - | . | 62 | . | 80 | 61
O=C(CCN1C(=O)NC2(CCCC2)C1=O)Nc1ccc(-c2nc3ccccc3s2)cc1 | - | - | - | . | 40.0 | - | 173.9 | 119.2
Cn1cc(C(=O)c2ccc(Cl)cc2Cl)cc1C(=O)NN=C(N)COc1ccc(F)cc1 | - | . | . | . | . | . | . | .
Cc1ccc(-c2ccc(C=Nn3cnnc3)o2)c(Br)c1 | - | . | . | . | . | . | . | .
CC1=CC(c2ccccc2)n2nc(NS(=O)(=O)c3ccc(C)cc3)nc2N1 (centres undefined) | - | - | - | - | 49 | - | - | 15
O=c1cc(-c2c(F)c(F)c(F)c(F)c2F)oc2ccccc12 | . | - | - | - | - | - | . | .
COc1ccc2cc(C(=O)C3CCCN(C(=O)c4snnc4C)C3)ccc2c1 (centres undefined) | - | - | - | - | 108.3 | - | 136.0 | 116.7
CN(C)CCCOc1ccc(-c2cccc3nncn23)cn1 | . | - | - | . | 43 | . | 146 | 120

Compound activity deposited in PubChem by several laboratories.
